These results are taken from PubChem BioAssay.

The nature of assay [1]: binders of probe aFSTL3 on microarray, primary screen, stem cell growth factor project, biochemical, small-molecule microarray, fluorescence 635/667 (AID 1064).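 Also: measures binding of the biotinylated anti-FSTL3 antibody to printed compounds.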 Particulars: higher = more signal.
Assay [2] is described as follows: binders from COS7 lysate, DM2A8 probe, primary screen, torsin A project, cell lysate, small-molecule microarray, fluorescence 635/667 (AID 1065). Particulars: higher = more signal, COS7 lysate expressing mutant human TOR1A.
A short description of assay [3]: binders of probe aFGF2 on microarray, primary screen, stem cell growth factor project, biochemical, small-molecule microarray, fluorescence 635/667 (AID 1067).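 Also: measures binding of biotinylated aFGF2 protein to printed compounds on slides; z-score merges feature fluorescence and signal-to-noise across triplicate slides.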 Particulars: higher = more signal.
Assay [4] can be described thus: binders of probe aFGF10 on microarray, primary screen, stem cell growth factor project, biochemical, small-molecule microarray, fluorescence 635/667 (AID 1071).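 Also: score merges 667 nm spot intensity and signal to noise from triplicate slides.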 Particulars: higher = more signal.
Assay [5] deals with Neurogenic locus notch homolog protein 2 (Homo sapiens) (UniProt Q04721). Put plainly: Notch2 binders on small-molecule microarrays, primary screen, biochemical, small-molecule microarray, 635 nm fluorescence, stem cell growth factors (AID 1073). Particulars: Notch2 binding, higher = more signal.
Assay [6] has as its target Pro-neuregulin-1, membrane-bound isoform (Homo sapiens) (UniProt Q02297). Put plainly: NRG1 binders on small-molecule microarrays, primary screen, psychiatric disease protein project, biochemical, small-molecule microarray, fluorescence 635/667 (AID 1075).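 Also: score combines 667 nm spot fluorescence with signal to noise.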 Particulars: NRG1 binding, 635 nm fluorescence, higher = more signal.
Assay [7] concerns Neuregulin-1 EGF-like domain. In words: binders of neuregulin-1 EGF-like domain, primary screen, biochemical, small-molecule microarray, 635 nm fluorescence (AID 1081).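 Also: binding of the protein to compounds printed on small-molecule microarray slides.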 Particulars: small-molecule microarray binding, higher = more signal.
Assay [8] in a line: FRG1 promoter luciferase signal modulators, primary screen, FRG1 inhibition for FSHD, cell-based, C2C12 myotubes, firefly/Renilla luciferase, luminescence (AID 1084). Particulars: higher = more signal, called active from +8 up or from −8 down.
A short description of assay [9]: binders of probe aFST on microarray, primary screen, stem cell growth factor project, biochemical, small-molecule microarray, fluorescence 635/667 (AID 1086).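 Also: score merges 667 nm fluorescence with signal-to-noise of each printed compound spot.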 Particulars: higher = more signal.
The nature of assay [10]: binders of probe aHhip on microarray, primary screen, stem cell growth factor project, biochemical, small-molecule microarray, fluorescence 635/667 (AID 1087).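 Also: score merges spot fluorescence at 667nm with spot signal to noise ratio.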 Particulars: higher = more signal.

Molecules are shown by their SMILES. Activity calls are given as the source filed them.

Sequence of Neurogenic locus notch homolog protein 2 (Homo sapiens) (Q04721 whole entry, looked up, canonical isoform): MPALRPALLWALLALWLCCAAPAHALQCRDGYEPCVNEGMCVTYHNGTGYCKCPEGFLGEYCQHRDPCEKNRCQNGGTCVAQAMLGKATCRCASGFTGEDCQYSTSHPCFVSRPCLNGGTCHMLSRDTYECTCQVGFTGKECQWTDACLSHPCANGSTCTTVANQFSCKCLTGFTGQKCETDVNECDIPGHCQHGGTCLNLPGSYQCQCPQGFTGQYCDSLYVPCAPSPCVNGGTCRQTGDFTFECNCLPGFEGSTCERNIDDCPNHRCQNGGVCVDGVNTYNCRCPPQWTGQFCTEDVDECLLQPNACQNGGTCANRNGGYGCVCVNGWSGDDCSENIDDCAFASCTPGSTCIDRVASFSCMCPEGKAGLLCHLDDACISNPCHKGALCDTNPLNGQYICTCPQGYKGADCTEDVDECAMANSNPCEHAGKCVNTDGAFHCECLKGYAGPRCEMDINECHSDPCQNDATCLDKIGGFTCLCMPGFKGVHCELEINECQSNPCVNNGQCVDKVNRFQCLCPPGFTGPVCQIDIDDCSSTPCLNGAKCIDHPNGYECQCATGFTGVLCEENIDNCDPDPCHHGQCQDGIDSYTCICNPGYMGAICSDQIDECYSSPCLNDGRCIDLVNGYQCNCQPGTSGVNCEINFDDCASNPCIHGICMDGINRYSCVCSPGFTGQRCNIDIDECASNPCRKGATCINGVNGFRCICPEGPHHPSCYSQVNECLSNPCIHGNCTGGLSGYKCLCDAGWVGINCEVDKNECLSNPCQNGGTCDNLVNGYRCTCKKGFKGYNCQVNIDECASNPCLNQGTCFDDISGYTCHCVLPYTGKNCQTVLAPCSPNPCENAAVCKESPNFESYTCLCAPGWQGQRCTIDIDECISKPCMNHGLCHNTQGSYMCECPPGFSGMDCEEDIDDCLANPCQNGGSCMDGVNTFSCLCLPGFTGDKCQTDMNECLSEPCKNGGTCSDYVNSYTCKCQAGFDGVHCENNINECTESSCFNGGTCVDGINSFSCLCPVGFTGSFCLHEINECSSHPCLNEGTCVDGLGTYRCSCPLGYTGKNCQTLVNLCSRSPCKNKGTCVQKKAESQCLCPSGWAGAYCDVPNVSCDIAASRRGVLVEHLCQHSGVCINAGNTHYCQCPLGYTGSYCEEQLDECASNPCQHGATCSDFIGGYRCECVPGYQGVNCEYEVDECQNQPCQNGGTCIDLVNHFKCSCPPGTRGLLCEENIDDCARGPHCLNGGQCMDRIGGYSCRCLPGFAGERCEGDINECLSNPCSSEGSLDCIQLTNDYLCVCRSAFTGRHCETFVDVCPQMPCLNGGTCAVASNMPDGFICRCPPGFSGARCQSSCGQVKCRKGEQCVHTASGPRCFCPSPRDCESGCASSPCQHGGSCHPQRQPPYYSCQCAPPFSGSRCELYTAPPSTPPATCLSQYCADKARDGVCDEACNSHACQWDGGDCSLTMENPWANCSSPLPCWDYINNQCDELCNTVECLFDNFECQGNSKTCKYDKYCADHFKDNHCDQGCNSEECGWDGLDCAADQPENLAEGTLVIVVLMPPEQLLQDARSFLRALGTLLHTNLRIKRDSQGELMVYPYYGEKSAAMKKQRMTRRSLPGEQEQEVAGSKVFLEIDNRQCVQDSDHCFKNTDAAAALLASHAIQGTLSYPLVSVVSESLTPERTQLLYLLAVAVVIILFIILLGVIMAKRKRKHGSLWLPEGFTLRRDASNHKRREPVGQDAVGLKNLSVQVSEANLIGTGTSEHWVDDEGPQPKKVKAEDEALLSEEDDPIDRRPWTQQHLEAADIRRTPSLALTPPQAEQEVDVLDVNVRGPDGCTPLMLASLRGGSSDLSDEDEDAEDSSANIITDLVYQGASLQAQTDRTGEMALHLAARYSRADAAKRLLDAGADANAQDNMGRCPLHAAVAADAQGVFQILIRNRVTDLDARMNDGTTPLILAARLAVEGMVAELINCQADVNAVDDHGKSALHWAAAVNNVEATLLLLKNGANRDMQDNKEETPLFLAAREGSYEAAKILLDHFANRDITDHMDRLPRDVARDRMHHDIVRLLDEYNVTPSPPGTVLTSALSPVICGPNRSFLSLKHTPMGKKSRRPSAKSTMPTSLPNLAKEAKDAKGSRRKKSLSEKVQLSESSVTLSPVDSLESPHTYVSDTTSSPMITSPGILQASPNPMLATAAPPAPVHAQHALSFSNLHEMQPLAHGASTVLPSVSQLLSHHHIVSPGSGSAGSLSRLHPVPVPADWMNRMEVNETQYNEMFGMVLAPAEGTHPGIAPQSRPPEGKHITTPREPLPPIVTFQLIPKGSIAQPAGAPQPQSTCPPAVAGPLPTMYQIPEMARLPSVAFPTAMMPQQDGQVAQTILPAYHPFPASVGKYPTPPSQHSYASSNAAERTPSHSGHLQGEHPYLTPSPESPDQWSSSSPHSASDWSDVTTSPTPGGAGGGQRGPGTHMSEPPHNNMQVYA
Sequence of Pro-neuregulin-1, membrane-bound isoform (Homo sapiens) (Q02297 whole entry, looked up, the tested form may be a part, canonical isoform): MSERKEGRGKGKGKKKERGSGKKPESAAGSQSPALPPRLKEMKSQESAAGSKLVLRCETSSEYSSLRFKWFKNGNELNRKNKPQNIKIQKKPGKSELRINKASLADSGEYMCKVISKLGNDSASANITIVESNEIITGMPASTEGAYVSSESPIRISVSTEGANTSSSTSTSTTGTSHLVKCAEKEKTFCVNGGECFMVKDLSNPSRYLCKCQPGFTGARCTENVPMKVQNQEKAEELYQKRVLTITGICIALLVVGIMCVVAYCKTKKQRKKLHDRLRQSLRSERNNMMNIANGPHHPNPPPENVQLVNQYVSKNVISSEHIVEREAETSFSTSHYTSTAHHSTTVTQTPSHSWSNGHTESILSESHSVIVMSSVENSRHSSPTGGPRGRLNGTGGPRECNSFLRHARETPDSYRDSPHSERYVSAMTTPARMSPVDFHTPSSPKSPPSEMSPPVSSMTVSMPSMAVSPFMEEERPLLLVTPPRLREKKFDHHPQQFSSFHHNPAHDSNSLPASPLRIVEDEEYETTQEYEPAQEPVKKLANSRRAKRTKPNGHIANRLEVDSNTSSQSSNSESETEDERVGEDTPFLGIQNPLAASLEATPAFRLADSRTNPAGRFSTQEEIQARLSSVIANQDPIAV

With `C=CC[C@]1(C(=O)NCCN2CCOCC2)N=C(c2ccc(OCCCO)cc2)O[C@H]1c1ccccc1`, the composite z-score in assay [1] was -0.038; in assay [2] it was 0.422; in [3], -0.0691; in assay [4] it was 0.571; in [5] it was 0.862; in assay [6] it was 0.0304. The composite z-score in [7] is 1.25; in [9], 1.18; in [10] it was -0.479. The z-score in [8] is 1.37 (inactive).

On to `C=C(CCCC)/C(=C/C[C@@H](OC(C)=O)c1ccc(OCCO)cc1)c1cc(C(=O)OC)ccc1OC`, for which the composite z-score in assay [1] was 0.0062; in assay [2], 0.982; in assay [3], -0.076; in assay [4], -0.314; in assay [5], -0.332; in assay [6], 1.37. In addition, the figures for the composite z-score in [7], in assay [9] and in assay [10] were 1.21, 0.0501 and -0.119, respectively. Besides, the z-score in assay [8] is 2.07 (inactive).

As for `C=CCOC(=O)[C@@H]1[C@H]2C(=O)O[C@H](c3ccccc3)[C@H](c3ccccc3)N2[C@H](c2ccc(OCCOC(=O)[C@@H]3C[C@@H]4C(=O)N[C@@H](CC(C)C)C(=O)N4[C@@H]3c3ccc(O)cc3)cc2)[C@@]12C(=O)Nc1ccc(I)cc12`, the composite z-score in assay [1] was -0.479; in assay [2], 0.17; in [3], -0.0489; in assay [4] it was 0.325; in assay [5], 0.853; in assay [6], 0.616. The composite z-score worked out at 1.29 in assay [7], 0.4 in assay [9] and 0.383 in [10]. Moreover, in assay [8], the z-score is -0.277 (inactive).

In the case of `CC(C)C[C@H]1NC(=O)CNC(=O)[C@@]23C(=O)N[C@@H](Cc4ccccc4)C2[C@H](C)[C@@]2(C)O[C@H]2C3/C=C/C/C=C\CNC1=O` (stereo not given in full), the composite z-score in assay [1] is -0.564; in assay [2], 0.11; in assay [3], -0.159; in [4] it was 0.582; in assay [5] it was -0.222; in assay [6], 0.205. In addition, the values for the composite z-score in [7], in assay [9] and in assay [10] were 0.598, 0.136 and -0.0121, respectively. Also, the z-score in assay [8] was 1.81 (inactive).

Turning to `COC(=O)[C@@]1(Cc2ccc(F)cc2)[C@@H]2C(=CC(=O)[C@H]2CC(=O)C(=O)N2CCCC2)CN1C(=O)c1ccccc1`, the composite z-score in [1] is 1; in [2], 1.61; in assay [3], 0.575; in [4], 0.866; in assay [5] it was 1.58; in [6] it was 1.81. The composite z-score in [7] was found to be 1.33; in assay [9], 2.02; in assay [10], 0.655. In addition, in assay [8], the z-score was 1.48 (inactive).

On to `O=C(O)C1=CC[C@H]2C(=O)N(c3ccccc3)C(=O)[C@@H]12`, for which the composite z-score is 0.115 in assay [1]; -0.037 in assay [2]; 0.0601 in [3]; 0.676 in assay [4]; 1.58 in assay [5]; 0.42 in [6]. In addition, the composite z-score in assay [7] came to 1.16; in assay [9] it was 0.914; in assay [10], 0.0749. For the same molecule, in assay [8], the z-score is -0.127 (inactive).

For `C=C(CCCC)C(=O)CC[C@@H](OC(C)=O)c1ccc(OCCO)cc1`, the composite z-score in assay [1] was 0.0324; in [2], 1.11; in assay [3] it was -0.0909; in assay [4], 1.01; in assay [5], -0.626; in [6] it was 0.409. Moreover, the composite z-score in assay [7] is 1.02; in assay [9], 0.0685; in assay [10], -0.134. The z-score in [8] was -0.0798 (inactive).

Take `CCCCCN1CC=CC23O[C@@H]4/C=C\CCCOC(=O)C4[C@H]2C(=O)N(CCCCCO)[C@@H]3C1=O` (stereo not given in full): the composite z-score in assay [1] was 0.239; in [2], -0.291; in assay [3] it was -0.103; in assay [4] it was -0.501; in [5], -0.581; in assay [6] it was -0.315. The composite z-score in assay [7] was -0.786; in assay [9] it was -0.841; in [10] it was -0.164. In addition, the z-score in assay [8] is -0.225 (inactive).

Turning to `COCCOC(=O)N1C(=O)[C@@]2(c3cc(C#CCC(C(=O)OC)C(=O)OC)ccc31)[C@H](c1ccc(O)cc1)N1[C@H](c3ccccc3)[C@H](c3ccccc3)OC(=O)[C@H]1[C@@H]2C(=O)N1CCc2cc(OC)c(OC)cc2C1`, the composite z-score is 0.0804 in assay [1]; 0.838 in [2]; -0.0538 in assay [3]; 0.818 in assay [4]; 1.21 in assay [5]; 1.04 in [6]. The results for the composite z-score in assay [7], in [9] and in assay [10] were 1.14, 0.186 and 0.224, respectively. For the same molecule, the z-score in assay [8] is 0.336 (inactive).

Take `C=C[C@H](C)[C@@H](OC(=O)Nc1ccc(SC)cc1)c1ccc(OCCO)cc1`: the composite z-score in [1] was 0.169; in [2], 0.378; in assay [3] it was -0.0408; in assay [4], 0.0044; in assay [5] it was -0.421; in assay [6], 0.99. The composite z-score is 1.26 in [7], 0.0372 in assay [9] and -0.264 in [10]. In [8], the z-score was 5.34 (inactive).

On to `C=C1C(=O)C=C2CN(C(=O)c3ccccc3)[C@@](Cc3ccc(F)cc3)(C(=O)OC)[C@@H]12`, for which the composite z-score was 0.891 in assay [1]; -0.595 in assay [2]; 0.25 in assay [3]; 1.12 in [4]; 1.71 in assay [5]; 1.89 in assay [6]. In addition, the composite z-score is 1.09 in assay [7], 1.87 in assay [9] and -0.129 in [10]. Besides, the z-score in assay [8] is 4.89 (inactive).

Consider `COCCCNC(=O)[C@@]1(c2ccc([N+](=O)[O-])cc2)CC(=O)N(C2CCCCC2)[C@@H]1c1ccc(CO)cc1I`, for which the composite z-score in assay [1] was 0.234; in [2], 1.2; in assay [3] it was 0.0247; in assay [4], 0.0624; in [5], -0.161; in assay [6] it was 0.944. For the same molecule, the composite z-score in assay [7] was 1.31; in [9] it was -0.0119; in assay [10], 0.259. Also, the z-score in [8] was -1.27 (inactive).

For `CC[C@@H](O[Si](C#C[Si](C(C)C)(C(C)C)C(C)C)(C(C)C)C(C)C)c1cn([C@H](C)c2ccccc2)nn1`, the composite z-score in assay [1] is -0.51; in assay [2], 0.488; in assay [3], -0.0797; in assay [4] it was 0.663; in [5], 0.728; in assay [6], 0.284. Besides, the composite z-score in assay [7] turned out to be 0.739; in assay [9], 0.129; in [10] it was 0.115. Further, the z-score in [8] was -0.0777 (inactive).

For `CCCCN1CC=CC23O[C@@H]4/C=C\CCC(C)OC(=O)C4[C@H]2C(=O)N(CCO)[C@@H]3C1=O` (stereo not given in full), the composite z-score in assay [1] was 0.19; in assay [2], 1.97; in [3] it was -0.117; in [4], -0.206; in assay [5], -0.722; in assay [6], 0.19. Moreover, the composite z-score in [7] was 1.12; in assay [9], -0.14; in [10], -0.3. Also, in assay [8], the z-score is -0.093 (inactive).
